# Source: PubChem BioAssay (EPA / NIEHS)
# Results filed as inconclusive are left out. Activity calls are given as the source filed them. How the source made its calls: active means hit-call score of the fitted dose curve at least 0.9, where 1 is the maximum; inconclusive means response in the unintended direction; inactive means score below 0.9.
# Assay: ACEA_ER_80hr: ACEA Biosciences xCELLigence Real-Time Cell Analysis on Estrogen Receptor Agonism for Proliferation (AID 2282667)
# Details: T47D proliferation, impedance (xCELLigence), 80 h
# Method in brief: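 Real-time electrical impedance tracked growth of the human breast line T47D, with the 80 h post-dosing value used. Dosing spanned eight 1:4 steps down from a 100 uM final top concentration, run in duplicate.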
SMILES,outcome,AC50
O=C(O)c1cc2ccccc2cc1O,inactive,
CCOC(=O)C=Cc1ccccc1,inactive,
CC(C)(O)C(=O)c1ccc(OCCO)cc1,inactive,
COC(=O)C(C)Oc1ccc(Oc2ncc(C(F)(F)F)cc2Cl)cc1 (centres undefined),inactive,
NC(N)=S,,1290 nM (active)
CCC(C)(C)C1CCC(=O)CC1,inactive,
Nc1ccn([C@H]2CC[C@@H](CO)O2)c(=O)n1,inactive,
CCCCCCCCCCCCCCCCCC(=O)OCCCCCCCCCCCCCC(C)C,inactive,
CCCCCC#CC(=O)OC,inactive,
Brc1cc(Br)cc(Br)c1,inactive,
O=C1CCC(=O)N1,inactive,
CNC(=C[N+](=O)[O-])NCCSCc1ccc(CN(C)C)o1,inactive,
CCOC(=O)CCCCCCCCC(=O)OCC,inactive,
CC12CCC(C1)C(C)(C)C2O (centres undefined),inactive,
CC1(C)[C@H](C=C(Cl)Cl)[C@H]1C(=O)OCc1cccc(Oc2ccccc2)c1,inactive,
CCCC1CCC(=O)CC1,inactive,
O=c1cc[nH]cc1,inactive,
O=C(O)c1cc(C(=O)O)c(C(=O)O)cc1C(=O)O,inactive,
C=C(C)C(N)=O,inactive,
CN(C)C,inactive,
CCCCCCCCCCCCS,inactive,
CC(=O)CC(C)(C)C1CCCCC1,inactive,
C=CCOCC(O)CO (centres undefined),,28.5 nM (active)
O=S(=O)(O)c1cc(O)c(O)c(S(=O)(=O)O)c1,inactive,
Cc1ccc(C(C)(C)O)cc1,inactive,
CC(O)CN (centres undefined),inactive,
CC(C)N1C(=O)c2ccccc2C1=O,inactive,
CCn1cc(C(=O)O)c(=O)c2ccc(C)nc21,inactive,
c1ccc(-c2nn[nH]n2)cc1,,26.1 nM (active)
